Screening results deposited in PubChem BioAssay by several laboratories.
An excerpt weighted towards active compounds, which were near 1.9% of everything screened.
Ba/F3 V617F tox = loss of viability in JAK2V617F-driven Ba/F3 cells. Ba/F3 EpoR-JAK2V617F viability, ATP luminescence. inhibition, % at 5.6 µM. hit rate 1.1% among 220,000. AID 1446;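 active = inhibition above the campaign mean plus 3 SD over all tested compounds, cut at about 24% in these data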;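 note: cytokine-independent growth of Ba/F3 cells driven by EpoR plus mutant JAK2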
IEC-6 cytotox = counter-screen for KLF5 inhibitors: cytotoxicity in IEC-6 cells. IEC-6 cytotoxicity, luminescence viability. inhibition, % at 5 µM. hit rate 0.78% among 290,000
BaF3 parental = parental Ba/F3 viability inhibition as JAK2V617F counter-screen | hit rate 1.1% among 220,000 | CellTiter-Glo ATP luminescence | inhibition, % at 5.6 µM;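 active = inhibition above a per-campaign cutoff, the mean inhibition of all tested compounds plus 3 SD, cut at about 27% in these data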
APP transl inh = APP translation inhibition; hit rate 0.82% among 190,000; SH-SY5Y APP 5'UTR-luciferase reporter, luminescence; inhibition, % at 2 µM;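 active = inhibition above a set limit, derived from the sample mean plus 3 SD, cut at about 45% in these data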
KLF5 inh = inhibitors of KLF5 expression; DLD-1 KLF5 promoter-luciferase reporter, luminescence; inhibition, % at 5 µM; hit rate 0.23% among 290,000; AID 1700;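 active = inhibition above a per-plate limit of that plate's mean compound inhibition plus 3 SD, cut at about 60% in these data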;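 note: higher means less KLF5 promoter-driven luciferase light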
IEC-6 tox confirm = confirmation of cytotoxic compounds in rat IEC-6 intestinal epithelial cells; shares compounds with IEC-6 cytotox; IEC-6 rat intestinal epithelial viability, luminescence; inhibition, % at 5 µM; hit rate 63% among 1,900; AID 1907
Hits are given with their value; – = inactive; · = no result shown. Cut-off read from the data, not from the text of the source, unless noted: active = inhibition above about 22%; inactive = the rest.

SMILES	Ba/F3 V617F tox	IEC-6 cytotox	BaF3 parental	APP transl inh	KLF5 inh	IEC-6 tox confirm
COC(=O)C(NC(=O)c1ccco1)(Nc1cc(C)ccn1)C(F)(F)F (centres undefined)	–	52	–	–	–	–
Cc1ccc(-n2c(C)nc3oc4ccccc4c(=O)c3c2=O)cc1	–	–	–	–	–	·
CCC[N+]1(CC#CCC(c2ccccc2)c2ccccc2)CCCCC1	·	–	·	·	–	·
Cc1cc(NC(=O)CCCN2C(=O)/C(=C/c3ccccc3Cl)SC2=S)no1	·	–	·	·	–	·
O=C(NNC(=O)c1cnccn1)c1ccc(Cl)c(Cl)c1	·	37	·	·	–	–
Nc1ccc(C(=O)OCc2csc(-c3ccccc3)n2)cc1[N+](=O)[O-]	–	–	–	–	–	·
O=C(CN1C(=O)C2CCCCC2C1=O)Nc1nc(-c2ccccn2)cs1 (centres undefined)	–	41	–	–	–	–
CCN(CC)CCC(=O)Nc1cccc2c1C(=O)c1ccccc1C2=O	85	26	68	·	–	24
COC(=O)c1c(C)oc2ccc(N(C(=O)c3ccncc3)S(=O)(=O)c3ccc(C)cc3)cc12	86	52	75	89	–	57
CC(C)(C)NC(=O)CCC1COc2ccccc2O1 (centres undefined)	–	–	–	–	–	·
O=[N+]([O-])c1ccc(Cl)c(C2Nc3cccc4cccc(c34)N2)c1	100	70	103	–	–	35
Cc1cccc(Nc2nc(-c3ccncc3)cs2)c1	–	65	–	–	–	75
C=CCn1c(SCC(=O)c2cccs2)nc2sc(C)c(C)c2c1=O	–	68	–	–	–	46
COc1ccc(OCC(=O)Nc2ccccc2-c2ccccc2)cc1	–	28	–	–	–	–
O=C(Cn1cnc2ccccc2c1=O)Nc1nc2ccccc2s1	–	–	–	–	–	·
O=C(Nc1nc(-c2ccccn2)cs1)Nc1ccc(F)cc1F	·	50	·	·	–	47
CC(C)n1cc(NC(=O)c2cc(-c3ccccc3)on2)cn1	41	64	28	77	–	46
Cc1nnc(SCC(C)C)[nH]c1=O	–	–	–	–	–	·
CN1CCN(C(c2ccc(Cl)cc2)c2cc(Cl)c3cccnc3c2O)CC1 (centres undefined)	·	–	·	·	–	·
Cc1ccc(-c2cc(=O)c3cc(F)ccc3[nH]2)cc1	–	–	–	–	–	·
O=C(NCC(c1cccs1)N1CCOCC1)c1ccc(Cl)s1 (centres undefined)	74	72	69	61	–	49
CCCCC(C(=O)O)C(C)CC(=O)Nc1ccn(-c2ccccc2)n1 (centres undefined)	–	–	–	–	–	·
COc1cccc(C(=O)NNC2=CC(=O)CC(C)(C)C2)c1	–	–	–	–	–	·
CCOc1ccc(-n2c(-c3ccc(OC)cc3)c[n+]3c2CCCCC3)cc1	97	22	74	–	–	27
COc1ccc(OCC(=O)Nc2ccccc2N2CCCCC2)cc1	·	70	·	·	–	42
SMILES	Ba/F3 V617F tox	IEC-6 cytotox	BaF3 parental	APP transl inh	KLF5 inh	IEC-6 tox confirm
Cn1c2ccccc2c2cc(C(=O)NNC(=O)CCl)sc21	–	27	–	–	–	–
COc1cc2ccccc2cc1C(=O)N/N=C/c1ccc2c(c1)OCO2	·	37	·	·	–	25
ClC(Cl)(Cl)c1nc2ccccc2n2nncc12	·	82	·	·	–	31
CC(=O)Nc1cc2ccccc2oc1=O	–	–	–	–	–	·
Cc1ccc(S(=O)(=O)CC(=O)c2ccc([N+](=O)[O-])cc2)cc1	–	–	–	·	–	·
CCc1ccccc1NC(=S)N(Cc1cccc(C)c1)c1cccnc1	–	–	–	–	–	·
O=[N+]([O-])c1cccc(-c2nnc3ccc4ccccc4n23)c1	–	–	–	–	–	·
O=C(Cc1ccc(F)cc1)N1CCC(CC2CC(c3ccc(Cl)cc3)=NO2)(C(=O)NCC2CCCCC2)CC1 (centres undefined)	·	–	·	·	–	·
CCN(C(=O)c1cc2ccccc2oc1=O)c1cccc(C)c1	–	–	–	–	–	·
CSc1ccccc1NC(=O)CN(C)C(=O)c1ccc2c(c1)OCCO2	·	–	·	·	–	·
CS(=O)(=O)N1N=C(c2ccc(Cl)cc2)CC1c1cccs1 (centres undefined)	–	–	–	–	–	·
COC(=O)CC1COc2ccccc2N1S(=O)(=O)c1ccc(OC)cc1 (centres undefined)	·	31	·	·	–	–
O=C(C1CCN(S(=O)(=O)c2cnc[nH]2)CC1)N1CCN(c2ncccn2)CC1	–	–	–	–	–	·
Cc1ccccc1C(=O)c1cccn1CC(=O)NCC1CCCO1 (centres undefined)	–	–	–	–	–	·
O=[N+]([O-])c1ccc(N2CCN(CCO)CC2)cc1Sc1ccccn1	–	–	–	–	–	·
O=C1CN(C(=O)COc2cccc(F)c2)c2ccccc2N1	–	–	–	–	–	·
Cc1ccc(C(=O)CSC2=C(C#N)C(c3ccco3)C3=C(CCCC3=O)N2)cc1 (centres undefined)	–	45	–	46	–	52
Cc1ccc(-c2noc(C3CCCN(S(=O)(=O)c4ccc5ccccc5c4)C3)n2)o1 (centres undefined)	–	–	–	–	–	·
CC(C)(C)c1ccc(Cn2c(=O)cnc3ccccc32)cc1	·	24	·	·	–	–
COCCCNC(=S)N/N=C/c1cccc(OC)c1O	–	60	–	·	–	–
Cc1ccc(Nc2nc(-c3sc(C)nc3C)cs2)cc1	·	75	·	·	–	52
CCn1c2ccccc2c2cc(NC(=O)CNCc3ccccc3OC)ccc21	·	71	·	·	–	40
CCCCOc1ccc(Cc2cnc(N)nc2N)cc1	–	–	–	·	–	·
C=CCN(Cc1cccc(OC)c1OC)S(=O)(=O)N(C)C	–	–	–	–	–	·
Cc1ccc(N2CC(C(=O)NCCS(=O)(=O)N3CCN(c4ccccc4F)CC3)CC2=O)cc1 (centres undefined)	·	–	·	·	–	·
SMILES	Ba/F3 V617F tox	IEC-6 cytotox	BaF3 parental	APP transl inh	KLF5 inh	IEC-6 tox confirm
COc1ccc(/C=C2/SC(=S)N(CCCC(=O)Nc3ccccc3C(=O)O)C2=O)cc1	·	–	·	·	–	·
Oc1[nH]c2ccccc2c1N=Nc1nc(Nc2ccccc2)nc(N2CCOCC2)n1	–	–	–	·	–	·
COC(=O)COc1ccc(/C=N/NC(=O)CN(c2ccccc2OC)S(=O)(=O)c2ccccc2)cc1	·	49	·	·	–	–
Cc1noc(/C=C/N(C)C)c1S(=O)(=O)N1CCCC(C(=O)NCCC2=CCCCC2)C1 (centres undefined)	–	–	–	–	–	–
CN1CCc2c(sc(NC(=O)c3ccc4ccccc4c3)c2C(N)=O)C1	·	50	·	·	–	26
CCC(=O)Nc1nc(-c2ccccc2)nc(SC)c1C(C)=O	–	–	–	–	–	·
Cn1nccc1C(=O)N/N=C/c1c(O)ccc2ccccc12	·	98	·	·	–	29
COc1cccc(NC(=O)CSC2=C(C#N)C(c3ccco3)C3=C(CCCC3=O)N2)c1 (centres undefined)	67	50	76	–	–	–
CCn1c2ccccc2c2cc(NC(=O)COc3ccccc3OC)ccc21	–	–	–	–	–	·
O=C(NNc1ccccc1)C(=O)NNS(=O)(=O)c1ccc(CCCl)cc1	–	44	–	·	–	–
O=c1cnc2ccccc2n1Cc1ccc(Br)cc1	·	–	·	·	–	·
CN(C)C(=O)COC(=O)c1ccccc1Nc1ccc(SC(F)F)cc1	–	45	–	–	–	37
Cc1ccc(Nc2nc(-c3ccncc3)cs2)cc1	–	27	–	–	–	84
